About 7,900 targets were measured; listed, in parts, are those with a hit and a random draw of the rest. About 0.6% of all pairs of compound and target were hits. Values without a mark were called inactive.
What was measured:
Experiment in all cases: log2 fold change, soluble protein after heating vs DMSO (PISA); higher = thermal stabilisation; K562 cells, 10 uM, 30 min; active = over 0.2 and 3.5 SD of the protein, either way, in both replicates (recomputed)
[1] = compound: C#Cc1cccc(Nc2ncnc3cc(OCCOC)c(OCCOC)cc23)c1 [erlotinib]
In short: (§1)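 Thermal stability values are relative to control samples and come from duplicates. They are expressed as log2 fold changes. For measurement, K562 cells (2×10^6 cells/mL) received 10 μM compound for 30 min, and aliquots were heated for 3 min over 48°C-58°C, pooled, and extracted at 4°C in PBS with 0.5% NP-40. Soluble protein, the supernatant after 21,000xg for 90 min, was quantified by TMTpro 16plex LC-MS/MS with equalised channel sums.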

[2] = compound: C/C(=N\NC(=O)C1=CC(=CC=C1)S(=O)(=O)N2CCOCC2)/C3=C(C=CC(=C3)Cl)O
In short: as §1

[3] = compound: C1=CC(=C(C=C1Cl)C2=NC3=NC=CN=C3C(=N2)NC4=CC=NC=C4)F
In short: as §1

[4] = compound: C1=CC(=CC=C1C2=NC3=C(N2)C=C(C=C3)C(=O)N)OC4=CC=C(C=C4)Cl
In short: as §1

[5] = compound: C1=CC2=C(C=CC(=C2)/C=C\3/C(=O)NC(=NCC4=CC=CS4)S3)N=C1
In short: as §1

[6] = compound: C1=CC2=NC=CN=C2C=C1/C=C/3\C(=O)NC(=O)S3
In short: as §1

[7] = compound: C1=CC=C(C=C1)C2=NC(=C(N2)C3=CC=NC=C3)C4=CC(=C(C=C4)Cl)O
In short: as §1

[8] = compound: C1=CC=C2C(=C1)C3=NNC4=CC=CC(=C43)C2=O
In short: as §1

[9] = compound: C1CCN(C1)C(=O)NC2=CC=CC(=C2)NC3=NC=C(C(=N3)NCCC4=CN=CN4)Br
In short: as §1

[10] = compound: C1CN(CCC1(CC2=CC=C(C=C2)Cl)N)C3=NC=NC4=C3C=CN4
In short: as §1

[11] = compound: C1COCCN1CCN2C3=CC=CC=C3N=C2NC(=O)C4=CC(=CC=C4)[N+](=O)[O-] [IRAK-1-4 Inhibitor I]
In short: as §1

[12] = compound: C=CC(=O)N1CCC[C@@H](n2nc(-c3ccc(Oc4ccccc4)cc3)c3c(N)ncnc32)C1 [ibrutinib]
In short: as §1

[13] = compound: CC(=O)c1cnc2ccc(-c3cc(Cl)c(O)c(Cl)c3)nc2c1N[C@H]1CC[C@H](CN(C)C)CC1
In short: as §1

[14] = compound: CC(C)(C)Cn1c(N)nc2ccc(-c3[nH]c(C(C)(C)C)nc3-c3ccc(F)cc3)nc21 [ralimetinib]
In short: as §1

[15] = compound: CC(C)(O)CC(=O)NCCn1ccc2ncnc(Nc3ccc(Oc4cccc(C(F)(F)F)c4)c(Cl)c3)c21
In short: as §1

[16] = compound: CC(C)C1=C2N=C(C=C(N2N=C1)NCC3=CC=CC=C3)NCCCCCCN
In short: as §1

[17] = compound: CC(C)C[C@@H](C=O)NC(=O)[C@H](CC(C)C)NC(=O)[C@H](CC(C)C)NC(=O)OCc1ccccc1
In short: as §1

[18] = compound: CC(C)N(C[C@H]1O[C@@H](n2cnc3c(N)ncnc32)[C@H](O)[C@@H]1O)[C@H]1C[C@@H](CCc2nc3cc(C(C)(C)C)ccc3[nH]2)C1 [pinometostat]
In short: as §1

[19] = compound: CC1=C(C(CC(=O)N1)C2=CC=C(C=C2)C(F)(F)F)C(=O)NC3=C(C=C4C(=C3)C=NN4)F
In short: as §1

[20] = compound: CC1=C(C2=C(C=C1)C(=O)C3=CC=CC=C3N2CCCN)C
In short: as §1

Sequence of UniProt Q13596 (Q13596 whole entry, looked up): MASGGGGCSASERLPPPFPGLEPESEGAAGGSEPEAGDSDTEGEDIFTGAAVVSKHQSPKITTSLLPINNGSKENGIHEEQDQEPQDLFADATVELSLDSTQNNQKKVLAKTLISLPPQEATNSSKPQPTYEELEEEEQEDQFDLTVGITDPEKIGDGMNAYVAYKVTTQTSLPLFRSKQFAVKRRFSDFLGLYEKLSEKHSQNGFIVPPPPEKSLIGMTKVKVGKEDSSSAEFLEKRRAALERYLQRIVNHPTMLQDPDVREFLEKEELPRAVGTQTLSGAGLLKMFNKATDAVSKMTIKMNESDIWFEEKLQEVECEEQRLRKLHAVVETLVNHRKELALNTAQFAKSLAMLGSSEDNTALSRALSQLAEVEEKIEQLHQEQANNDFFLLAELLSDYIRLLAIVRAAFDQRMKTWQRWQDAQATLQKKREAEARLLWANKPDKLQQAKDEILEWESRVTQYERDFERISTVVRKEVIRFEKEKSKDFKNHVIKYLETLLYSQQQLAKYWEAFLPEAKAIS
Sequence of UniProt Q15526 (Q15526 whole entry, looked up): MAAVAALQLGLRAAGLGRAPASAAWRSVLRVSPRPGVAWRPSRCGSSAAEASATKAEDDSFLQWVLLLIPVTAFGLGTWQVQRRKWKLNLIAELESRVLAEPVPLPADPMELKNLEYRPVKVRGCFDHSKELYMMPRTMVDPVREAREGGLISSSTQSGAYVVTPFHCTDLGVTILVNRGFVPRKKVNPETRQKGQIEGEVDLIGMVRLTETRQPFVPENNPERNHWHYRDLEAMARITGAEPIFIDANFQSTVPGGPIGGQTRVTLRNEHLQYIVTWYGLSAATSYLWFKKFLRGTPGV
Sequence of UniProt Q08170 (Q08170 whole entry, looked up): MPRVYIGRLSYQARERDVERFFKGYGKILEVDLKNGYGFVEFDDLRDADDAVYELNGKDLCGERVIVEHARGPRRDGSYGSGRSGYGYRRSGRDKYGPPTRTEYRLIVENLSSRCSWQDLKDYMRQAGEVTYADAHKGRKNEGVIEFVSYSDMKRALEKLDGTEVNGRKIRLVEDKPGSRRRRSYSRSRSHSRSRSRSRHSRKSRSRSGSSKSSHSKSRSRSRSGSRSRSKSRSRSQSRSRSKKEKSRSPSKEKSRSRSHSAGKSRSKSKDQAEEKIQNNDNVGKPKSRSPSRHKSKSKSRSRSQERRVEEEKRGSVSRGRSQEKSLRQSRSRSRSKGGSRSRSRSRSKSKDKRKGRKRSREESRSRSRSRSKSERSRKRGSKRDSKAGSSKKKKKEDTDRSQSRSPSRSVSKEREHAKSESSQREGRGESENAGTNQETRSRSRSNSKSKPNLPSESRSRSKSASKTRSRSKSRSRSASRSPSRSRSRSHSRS
Sequence of UniProt Q9UMY4 (Q9UMY4 whole entry, looked up): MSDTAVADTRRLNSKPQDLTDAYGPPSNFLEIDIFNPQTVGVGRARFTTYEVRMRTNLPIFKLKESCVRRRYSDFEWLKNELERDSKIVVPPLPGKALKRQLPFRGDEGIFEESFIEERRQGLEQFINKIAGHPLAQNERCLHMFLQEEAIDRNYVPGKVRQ
Sequence of UniProt Q08AE8 (Q08AE8 whole entry, looked up): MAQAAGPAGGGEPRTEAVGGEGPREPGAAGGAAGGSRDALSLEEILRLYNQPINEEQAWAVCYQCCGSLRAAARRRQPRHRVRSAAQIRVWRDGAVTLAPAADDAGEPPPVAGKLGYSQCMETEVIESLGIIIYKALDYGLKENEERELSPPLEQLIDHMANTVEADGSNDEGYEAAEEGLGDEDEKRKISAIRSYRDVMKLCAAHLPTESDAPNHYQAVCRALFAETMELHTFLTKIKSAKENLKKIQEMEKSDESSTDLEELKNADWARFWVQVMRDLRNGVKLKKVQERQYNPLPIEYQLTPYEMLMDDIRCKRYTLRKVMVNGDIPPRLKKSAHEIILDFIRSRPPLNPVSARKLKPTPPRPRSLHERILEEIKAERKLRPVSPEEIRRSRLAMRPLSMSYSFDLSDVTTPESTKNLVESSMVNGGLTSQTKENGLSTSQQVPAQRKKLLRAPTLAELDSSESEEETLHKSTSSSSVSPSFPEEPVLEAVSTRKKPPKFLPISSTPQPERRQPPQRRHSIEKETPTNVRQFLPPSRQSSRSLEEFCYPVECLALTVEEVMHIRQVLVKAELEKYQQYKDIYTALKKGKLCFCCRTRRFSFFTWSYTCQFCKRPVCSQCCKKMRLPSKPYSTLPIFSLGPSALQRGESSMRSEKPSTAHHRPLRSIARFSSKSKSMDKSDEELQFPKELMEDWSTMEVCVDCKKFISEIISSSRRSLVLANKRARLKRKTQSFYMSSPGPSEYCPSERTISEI
Sequence of UniProt Q99805 (Q99805 whole entry, looked up): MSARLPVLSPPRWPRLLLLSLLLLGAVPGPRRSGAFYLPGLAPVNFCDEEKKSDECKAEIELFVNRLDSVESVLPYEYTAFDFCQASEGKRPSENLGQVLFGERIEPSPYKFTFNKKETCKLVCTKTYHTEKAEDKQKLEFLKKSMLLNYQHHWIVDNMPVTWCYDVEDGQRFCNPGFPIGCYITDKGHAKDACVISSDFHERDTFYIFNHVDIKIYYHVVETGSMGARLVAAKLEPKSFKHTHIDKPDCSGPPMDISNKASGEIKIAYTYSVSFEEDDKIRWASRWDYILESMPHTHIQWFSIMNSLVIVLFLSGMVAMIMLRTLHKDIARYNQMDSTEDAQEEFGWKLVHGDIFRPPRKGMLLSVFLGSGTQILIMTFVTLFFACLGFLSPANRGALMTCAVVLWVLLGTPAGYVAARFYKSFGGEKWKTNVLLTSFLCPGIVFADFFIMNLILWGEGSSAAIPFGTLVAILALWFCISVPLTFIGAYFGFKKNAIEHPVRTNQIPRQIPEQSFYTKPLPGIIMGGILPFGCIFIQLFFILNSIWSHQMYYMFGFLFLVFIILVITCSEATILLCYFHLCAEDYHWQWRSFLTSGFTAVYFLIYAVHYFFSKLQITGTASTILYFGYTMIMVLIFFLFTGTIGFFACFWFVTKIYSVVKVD
Sequence of UniProt Q9UHB9 (Q9UHB9 whole entry, looked up): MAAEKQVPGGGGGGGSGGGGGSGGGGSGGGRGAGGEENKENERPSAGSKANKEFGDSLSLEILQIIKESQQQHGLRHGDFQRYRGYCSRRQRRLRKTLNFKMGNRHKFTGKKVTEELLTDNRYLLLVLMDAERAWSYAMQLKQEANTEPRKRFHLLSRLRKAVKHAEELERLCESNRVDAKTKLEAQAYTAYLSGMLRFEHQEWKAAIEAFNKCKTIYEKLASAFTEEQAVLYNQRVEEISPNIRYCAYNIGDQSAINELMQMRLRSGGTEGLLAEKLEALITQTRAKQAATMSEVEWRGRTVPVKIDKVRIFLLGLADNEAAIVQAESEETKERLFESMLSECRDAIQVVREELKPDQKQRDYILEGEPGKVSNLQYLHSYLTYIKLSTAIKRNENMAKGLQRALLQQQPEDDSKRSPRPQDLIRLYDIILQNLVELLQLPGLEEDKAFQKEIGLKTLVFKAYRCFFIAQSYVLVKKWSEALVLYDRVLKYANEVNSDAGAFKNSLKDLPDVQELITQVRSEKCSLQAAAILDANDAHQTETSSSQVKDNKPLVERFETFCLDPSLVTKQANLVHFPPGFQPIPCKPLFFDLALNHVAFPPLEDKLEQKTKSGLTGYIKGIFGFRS
Sequence of UniProt Q5JUR7 (Q5JUR7 whole entry, looked up): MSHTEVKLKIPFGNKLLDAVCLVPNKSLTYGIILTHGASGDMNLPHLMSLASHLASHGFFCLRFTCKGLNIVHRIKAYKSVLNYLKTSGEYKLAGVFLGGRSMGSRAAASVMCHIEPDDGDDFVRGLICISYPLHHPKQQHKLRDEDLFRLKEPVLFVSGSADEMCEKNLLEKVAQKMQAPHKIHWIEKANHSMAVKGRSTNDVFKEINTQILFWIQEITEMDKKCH
Sequence of UniProt Q5T5C0 (Q5T5C0 whole entry, looked up): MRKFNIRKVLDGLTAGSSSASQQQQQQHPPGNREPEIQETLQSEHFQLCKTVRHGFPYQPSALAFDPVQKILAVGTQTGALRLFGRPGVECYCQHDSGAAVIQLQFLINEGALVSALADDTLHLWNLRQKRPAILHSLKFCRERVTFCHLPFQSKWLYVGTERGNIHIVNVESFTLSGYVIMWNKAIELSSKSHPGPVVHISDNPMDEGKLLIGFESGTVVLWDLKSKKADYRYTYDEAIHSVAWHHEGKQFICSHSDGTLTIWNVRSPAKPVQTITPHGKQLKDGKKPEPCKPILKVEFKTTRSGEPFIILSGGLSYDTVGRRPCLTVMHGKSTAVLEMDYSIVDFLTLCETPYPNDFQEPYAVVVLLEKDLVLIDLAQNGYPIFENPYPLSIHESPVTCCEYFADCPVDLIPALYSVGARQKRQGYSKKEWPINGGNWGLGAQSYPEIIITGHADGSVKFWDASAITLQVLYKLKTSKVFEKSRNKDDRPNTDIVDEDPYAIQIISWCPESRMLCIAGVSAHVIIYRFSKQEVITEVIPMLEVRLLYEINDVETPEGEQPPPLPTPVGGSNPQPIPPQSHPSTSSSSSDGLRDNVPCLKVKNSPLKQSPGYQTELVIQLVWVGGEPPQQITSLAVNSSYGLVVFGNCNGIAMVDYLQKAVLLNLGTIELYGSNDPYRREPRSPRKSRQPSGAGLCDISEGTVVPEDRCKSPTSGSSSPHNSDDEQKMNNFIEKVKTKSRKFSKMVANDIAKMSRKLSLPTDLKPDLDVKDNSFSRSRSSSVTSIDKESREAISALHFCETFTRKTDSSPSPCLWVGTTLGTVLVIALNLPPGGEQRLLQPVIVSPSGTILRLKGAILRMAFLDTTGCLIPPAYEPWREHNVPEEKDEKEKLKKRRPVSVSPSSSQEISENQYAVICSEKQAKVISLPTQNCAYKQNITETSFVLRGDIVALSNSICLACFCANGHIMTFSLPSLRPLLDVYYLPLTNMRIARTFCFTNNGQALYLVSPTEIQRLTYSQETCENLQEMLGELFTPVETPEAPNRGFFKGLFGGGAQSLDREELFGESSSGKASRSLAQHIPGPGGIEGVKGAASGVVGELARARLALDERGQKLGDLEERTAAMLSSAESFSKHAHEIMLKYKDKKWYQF

Target | log2 fold change [1] | log2 fold change [2] | log2 fold change [3] | log2 fold change [4] | log2 fold change [5] | log2 fold change [6] | log2 fold change [7] | log2 fold change [8] | log2 fold change [9] | log2 fold change [10] | log2 fold change [11] | log2 fold change [12] | log2 fold change [13] | log2 fold change [14] | log2 fold change [15] | log2 fold change [16] | log2 fold change [17] | log2 fold change [18] | log2 fold change [19] | log2 fold change [20]
SURF1 (UniProt Q15526) | 0.021 | -0.036 | 0.051 | -0.026 | -0.045 | 0.055 | 0.056 | 0.017 | -0.141 | 0 | 0.021 | -0.028 | 0.051 | -0.04 | 0.036 | -0.172 | 0.028 | -0.044 | 0.022 | 0.098
SRSF4 (UniProt Q08170) | -0.054 | 0.015 | -0.325 | 0.05 | -0.155 | -0.072 | -0.024 | -0.109 | 0.007 | -0.254 | -0.306 | 0.069 | -0.261 | 0.125 | 0.088 | -0.174 | 0.019 | 0.126 | -0.009 | -0.379
SPIRE1 (UniProt Q08AE8) | 0.16 | -0.264 | -0.466 (active) | -0.119 | 0.11 | -0.034 | 0.048 | -0.063 | 0.01 | 0.145 | -0.065 | 0.032 | 0 | 0.008 | 0.073 | 0.181 | 0.09 | -0.006 | -0.036 | 0.029
SNX9 (UniProt Q9Y5X1) | -0.005 | 0.047 | -0.004 | -0.024 | 0.004 | 0.014 | -0.006 | -0.011 | -0.01 | 0.028 | -0.011 | 0.025 | -0.043 | 0.005 | 0.002 | 0.014 | 0.029 | 0.04 | 0.024 | 0.02
SNX1 (UniProt Q13596) | 0.048 | 0.034 | 0.009 | 0.055 | 0.005 | -0.035 | -0.024 | -0.118 | 0.017 | -0.03 | 0.022 | 0.022 | -0.227 | 0.033 | -0.288 | -0.246 | 0.034 | 0.014 | 0.015 | 0.036
SNX12 isoform 1 (UniProt Q9UMY4) | 0.002 | 0 | 0.052 | -0.019 | 0.065 | -0.01 | 0.039 | -0.064 | 0.048 | -0.034 | 0.039 | -0.007 | -0.069 | -0.011 | -0.068 | -0.09 | 0.03 | 0.032 | -0.007 | 0
TLK1 (UniProt Q9UKI8) | 0.012 | 0.038 | 0.041 | -0.012 | 0.042 | 0.005 | 0.01 | -0.034 | -0.032 | -0.014 | 0.027 | -0.003 | -0.089 | 0.02 | -0.032 | -0.064 | -0.041 | -0.041 | 0.019 | 0.218 (active)
SLC30A7 (UniProt Q8NEW0) | -0.004 | 0.175 | 0.062 | 0.006 | -0.086 | 0.077 | 0.109 | 0.004 | 0.016 | 0.132 | 0.035 | 0.063 | 0.032 | -0.098 | -0.075 | -0.186 | 0.011 | -0.007 | -0.058 | 0.06
TM9SF2 (UniProt Q99805) | 0.012 | 0.025 | 0.037 | -0.006 | 0.027 | -0.021 | 0.04 | 0.009 | -0.04 | 0.063 | 0.06 | 0.01 | -0.04 | -0.049 | 0.021 | -0.436 (active) | -0.012 | -0.003 | 0.008 | 0.027
SPG21 (UniProt Q9NZD8) | 0.014 | 0.075 | -0.08 | 0.021 | -0.045 | 0.054 | 0.103 | 0.083 | -0.032 | 0.012 | -0.042 | -0.167 | -0.046 | 0.014 | 0.043 | -0.007 | 0.021 | 0.019 | -0.062 | 0.072
SP3 (UniProt Q02447) | 0.034 | -0.028 | 0 | 0.059 | 0.003 | -0.051 | -0.053 | -0.066 | -0.065 | -0.1 | -0.129 | 0.003 | -0.007 | 0 | 0.022 | -0.006 | 0.054 | 0.026 | 0.114 | 0.607 (active)
TEX30 (UniProt Q5JUR7) | 0.183 | 0.165 | -0.011 | -0.013 | 0.188 | 0.025 | -0.01 | 0.046 | -0.147 | -0.029 | -0.013 | 0.08 | -0.048 | 0.053 | -0.251 | -0.075 | 0.03 | 0.105 | 0.061 | 0.028
STXBP5 (UniProt Q5T5C0) | 0.028 | 0.039 | 0.097 | 0.018 | 0.094 | 0.026 | 0.036 | -0.015 | -0.014 | 0.011 | -0.025 | -0.037 | -0.073 | 0.029 | -0.038 | -0.107 | -0.049 | 0.025 | 0.018 | 0.048
STARD3NL (UniProt O95772) | 0.004 | -0.107 | -0.004 | -0.003 | 0.169 | 0.048 | 0.11 | 0.103 | -0.013 | 0.015 | 0.014 | -0.023 | -0.216 | 0.038 | -0.014 | -0.432 (active) | -0.036 | 0.013 | 0.007 | 0.062
STX7 (UniProt O15400) | 0.02 | -0.029 | 0.02 | 0.021 | -0.02 | 0.02 | -0.009 | -0.007 | 0 | 0.056 | -0.01 | 0.024 | 0.011 | -0.039 | 0.012 | -0.087 | -0.009 | -0.109 | 0 | 0.017
SRP68 (UniProt Q9UHB9) | 0.047 | 0.034 | -0.043 | -0.071 | 0.011 | 0.01 | 0.002 | -0.087 | 0.015 | -0.107 | -0.118 | -0.037 | 0.014 | 0.071 | -0.065 | -0.272 | 0.065 | 0.145 | -0.016 | -0.345 (active)
